# According to PubChem BioAssay (NCI):
# This is part of a sample that, as a whole, favours compounds with a hit. Of some 83,000 tested, about 20% had one in any assay.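 Cells were grown in 96-well plates and exposed to the test compound at a single concentration for 48 hours; results are reported as percent growth, with values below 10 considered active.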 Values without a mark were called inactive. Activity calls are given as the source filed them.
# How the values were obtained:
# Assay in all cases: NCI-60 one-dose screen, 48 h (100 = growth as untreated, 0 = no growth, -100 = all killed)
# Settings in all cases: 10 µM unless noted
# [1] = test system: DU-145 prostate
# [2] = test system: K-562 leukemia
# [3] = test system: MALME-3M melanoma
# [4] = test system: MDA-MB-231 breast
# [5] = test system: RXF 393 renal
# [6] = test system: SF-268 CNS
# [7] = test system: SF-295 CNS
# [8] = test system: SF-539 CNS
# [9] = test system: UACC-257 melanoma
# [10] = test system: M14 melanoma
# [11] = test system: HCT-15 colon
# [12] = test system: HT29 colon
# [13] = test system: SNB-19 CNS
# [14] = test system: U251 CNS
# [15] = test system: PC-3 prostate
# [16] = test system: SK-MEL-5 melanoma
# [17] = test system: UACC-62 melanoma
# [18] = test system: LOX IMVI melanoma
# [19] = test system: SK-MEL-28 melanoma
Compound,growth [1],growth [2],growth [3],growth [4],growth [5],growth [6],growth [7],growth [8],growth [9],growth [10],growth [11],growth [12],growth [13],growth [14],growth [15],growth [16],growth [17],growth [18],growth [19]
CCCCNC(=O)Oc1ccc(/C(=C(\C)c2ccccc2)c2ccc(OCCN(CC)CC)cc2)cc1,89.3%,8.28% (active),76.1%,103%,52.8%,68.5%,91.1%,48.3%,19.3%,6.41% (active),17.7%,4.17% (active),89.2%,53.8%,59.6%,48.2%,68.3%,74.8%,75.7%
c1ccc(Nc2nc(Nc3ccccc3)nc(Nc3ccccc3)n2)cc1,93.6%,92.7%,88.7%,79.2%,84.3%,106%,69%,90.7%,82.9%,89%,82.9%,75.3%,98.3%,91.4%,79.7%,78%,83%,82.7%,79%
COc1cc(/C=C/C(=O)N2CCN(C(=O)/C=C/c3cc(OC)c(OC)c(OC)c3)CC2)cc(OC)c1OC,109%,98.7%,127%,82.7%,121%,118%,122%,103%,94.3%,97.1%,113%,109%,105%,103%,102%,104%,89.1%,101%,105%
CCN(CC)CCC(CNc1c2ccc(Cl)cc2nc2ccc(OC)cc12)c1ccccc1 (stereo not given),-23.3% (active),-21.8% (active),-85.1% (active),-46.1% (active),-97.7% (active),8.46% (active),-33.2% (active),-79.6% (active),-91.1% (active),-87.9% (active),-18.4% (active),-36.1% (active),5.5% (active),-59.1% (active),17.6%,-97.9% (active),-61.2% (active),-25.4% (active),-100% (active)
CCCCCCCCCCCCNC(=O)[C@H]1CSC(c2cc3ccccc3s2)N1 (stereo not given in full),-57.1% (active),-55.8% (active),15.4%,-86.9% (active),-78.5% (active),-74% (active),18.9%,-68.1% (active),17.6%,-89% (active),-34.1% (active),-8.26% (active),51.2%,-78.9% (active),-17.4% (active),57.9%,-76.2% (active),-85.7% (active),-89% (active)
Clc1cccc(-c2cc(-c3ccc4c(c3)OCCO4)[nH]n2)c1,38.8% [25 µM],12% [25 µM],35.4% [25 µM],32.4% [25 µM],8.25% [25 µM] (active),53.2% [25 µM],29% [25 µM],33.6% [25 µM],74% [25 µM],25% [25 µM],18.7% [25 µM],7.83% [25 µM] (active),45.7% [25 µM],27.4% [25 µM],37.1% [25 µM],5.53% [25 µM] (active),45.4% [25 µM],30.2% [25 µM],56% [25 µM]
N=c1ccc2nc3ccc(N)cc3sc-2c1,89.4%,26.6%,31.8%,17%,73.5%,39.7%,35.5%,2.29% (active),2.21% (active),13.8%,27.3%,41.3%,4.78% (active),6.47% (active),7.2% (active),-80.3% (active),16.4%,3.98% (active),57.1%
CCOC(=O)c1cn2c3c(cc(C)cc3c1=O)C(=O)/C(=C/c1ccccc1)C2,106%,79.7%,112%,87.2%,74.6%,95.7%,92.6%,87.8%,78.4%,101%,109%,105%,84.4%,83.3%,99%,91.3%,68.1%,94.5%,93.8%
O=C(Nc1ccc(NCCN2CCOCC2)nc1)c1ccc([N+](=O)[O-])cc1,106%,103%,105%,103%,124%,103%,91.3%,95.6%,93.1%,105%,105%,101%,106%,102%,98.5%,98.7%,94.6%,102%,115%
Brc1cccc(-c2cc(-c3ccc4nccnc4c3)[nH]n2)c1,17.7% [25 µM],11.9% [25 µM],59.2% [25 µM],28.3% [25 µM],-12.8% [25 µM] (active),41.1% [25 µM],7.1% [25 µM] (active),-35.2% [25 µM] (active),91.2% [25 µM],23.5% [25 µM],9.57% [25 µM] (active),5.66% [25 µM] (active),30.5% [25 µM],21.7% [25 µM],27% [25 µM],20.9% [25 µM],38.1% [25 µM],18.6% [25 µM],64.9% [25 µM]
CCN(CC)CCC(CNc1ccnc2cc(Cl)ccc12)c1ccccc1 (stereo not given),89.4%,2.5% (active),-47.1% (active),43%,-21% (active),78.3%,-21.4% (active),-15.2% (active),-78.2% (active),-83.9% (active),34.1%,7.02% (active),92.5%,50.7%,56.5%,-75.2% (active),57.6%,39%,-99.9% (active)
CCCCCCCCCCCCCCCCCCNC(=O)[C@H]1CSC(c2cccs2)N1 (stereo not given in full),53.3%,-27.7% (active),-78.4% (active),-93.5% (active),-90.9% (active),-65.7% (active),66.5%,-49.6% (active),-17.7% (active),-84.8% (active),42.5%,-35% (active),27.8%,-83.8% (active),38.5%,-66.2% (active),-92.1% (active),14.2%,-89.7% (active)
Cc1csc(NC(c2ccc(Br)cc2)c2c(C)nc3ccccn23)n1 (stereo not given),107%,79.9%,88.4%,84%,112%,92.2%,74.7%,101%,76.1%,90.6%,88.8%,72.4%,94.2%,88.8%,71.5%,94.7%,81.9%,90.9%,108%
COc1ccc(-c2cc3c(OC)c(OC)c(OC)cc3oc2=O)cc1,73.3%,26.1%,46.9%,57.8%,81.4%,66.8%,54.3%,59.9%,82.4%,28.9%,37.9%,12%,65.8%,40.6%,62.1%,14.4%,40.2%,46.8%,67.5%
COc1cc(-c2nn(C(=O)NS(=O)(=O)c3ccccc3)cc2-c2ccncc2)ccc1Cl,91.8%,101%,87.3%,70.5%,63%,58.6%,85.1%,74.8%,89.1%,78.4%,97.9%,53.9%,95.3%,81.6%,78.2%,95.6%,66.7%,71.5%,91.8%
